High-throughput results deposited in PubChem BioAssay by National Center for Advancing Translational Sciences (NCATS).
An excerpt weighted towards active compounds, which were near 3.8% of everything screened.
TrxR1 inh: blocks rat thioredoxin reductase 1. O89049. hit rate 1% among 390,000. Potency, µM (doses to about 114 µM), actives largely listed as inhibitors. recombinant rTrxR1, NADPH fluorescence consumption, selenite substrate; further: nearly all actives have a fitted effect of over 65% in size
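Rat TrxR1 (90 nM in the dispensed reagent) was pre-reduced with 400 uM NADPH for 5 min at room temperature, then incubated with compound for 15 min. After 400 uM selenite was added, NADPH fluorescence (Ex 340/Em 450 nm) was followed for 8 min.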
Sfp inh: inhibitors of Bacillus subtilis Sfp phosphopantetheinyl transferase; Potency, µM, hits mostly inhibitors; hit rate 3.5% among 310,000; Biochemical Sfp PPTase activity, qHTS;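 further: the enzyme is Sfp with the accession as filed and its product quenches rhodamine fluorescence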
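Compounds were incubated with enzyme (final 15 nM) for 15 min at room temperature before substrate addition started the reaction. Fluorescence at 525 nm excitation, 598 nm emission was recorded immediately and after 30 minutes.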
VDR inhibitor: vitamin D3 receptor (human) inhibition; VDR-SRC2-3 peptide fluorescence polarization, 2 h; Potency, µM, most hits filed as inhibitors; hit rate 0.93% among 400,000; AID 504847
Target sequence (P11473 whole entry, looked up): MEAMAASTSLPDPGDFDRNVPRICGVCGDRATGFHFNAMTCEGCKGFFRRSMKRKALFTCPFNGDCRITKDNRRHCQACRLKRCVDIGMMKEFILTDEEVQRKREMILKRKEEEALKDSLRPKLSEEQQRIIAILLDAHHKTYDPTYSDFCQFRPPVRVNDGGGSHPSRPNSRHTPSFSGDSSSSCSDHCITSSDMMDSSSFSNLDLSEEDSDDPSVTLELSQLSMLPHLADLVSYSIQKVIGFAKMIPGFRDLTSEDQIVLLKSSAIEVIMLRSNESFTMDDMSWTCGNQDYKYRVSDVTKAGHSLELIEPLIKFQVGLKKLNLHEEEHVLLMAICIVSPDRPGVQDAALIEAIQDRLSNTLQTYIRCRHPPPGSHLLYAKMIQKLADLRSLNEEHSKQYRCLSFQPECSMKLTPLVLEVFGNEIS
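Fluorescence polarization assay of small-molecule disruption of VDR binding to coregulator peptide SRC2-3. Compounds and controls pin-transferred, then read after 2 h incubation at ambient room temperature.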
GLS inhibitor: glutaminase GLS (human) inhibition; hit rate 0.21% among 410,000; AID 624170; Potency, µM (series often up to 45.5 µM), most hits filed as inhibitors; GLS enzymatic activity, qHTS titration
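hKGA in 45 mM KH2PO4 pH 8.2, 0.02% Tween-20 with pin-transferred compounds; 1 mM L-glutamine (stock) plus glutamate oxidase/HRP/Amplex Red coupling added. Fluorescence read initially and after 30 min at RT.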
TrxR1 substrate: substrates of rat thioredoxin reductase 1; Potency, µM (top dose mostly 114 µM); AID 588456; purified TrxR1 substrate turnover, NADPH consumption readout; hit rate 0.01% among 390,000; further: nearly all actives have a fitted effect of over 50% in size
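Rat TrxR1, dispensed at 90 nM, was prereduced with 400 uM NADPH (final) for 5 min at ~22 deg C, then incubated with compound 15 min before 400 uM selenite. A first-read NADPH fluorescence drop versus no-compound background flagged substrates.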
GCN5L2 inh: blocks human GCN5L2 histone acetyltransferase. Potency, µM (series often up to 58.9 µM), actives largely listed as inhibitors. GCN5L2 HAT assay, ThioGlo1 CoA-SH fluorescence. Q92830. hit rate 0.21% among 390,000. AID 504327
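Titration-based screen in which CoA formation is detected via maleimide probe ThioGlo1 (50uM) turning fluorescent on thiol reaction; substrates H3(1-25) 75uM and acetyl-CoA 70uM, GCN5L2 20nM, 20 min incubation at room temperature.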
Hits are given with their value; n = inactive; u = inconclusive; x = no result given; ! = not confirmed by another sample; [ ] = dose if it differs, or a comment. The call rests on the fitted dose curve; in most records, active means well fitted curve in the direction sought with a large enough effect; inconclusive means small, poorly fitted or top-dose-only effect, or another doubt; inactive means no such curve, though single readings can be large; an effect the other way counts as inactive or inconclusive.

SMILES | TrxR1 inh | Sfp inh | VDR inhibitor | GLS inhibitor | TrxR1 substrate | GCN5L2 inh
Nc1nc2c([nH]c(=S)n2C2OC(CO)C(O)C2O)c(=O)[nH]1 (stereo not drawn) | x | 45µM | u | x | x | n
COc1ccc(-c2nc(-c3cccnc3)no2)cc1OC | n | n | n | n | n | n
Cc1cc(Br)c(NC(=O)CCl)c(Br)c1 | u | n | n | n | n | n
O=C(O)/C=C/C(=O)c1c(-c2ccccc2)[nH]c2ccccc12 | 44.7µM | n | u | n | n | n
Cc1c(NC(=O)COC(=O)c2cc(-c3ccc(-c4ccccc4)cc3)nc3ccccc23)c(=O)n(-c2ccccc2)n1C | n | 50µM | n | n | n | n
Oc1c(Cl)cc(CN2CCOCC2)c2cccnc12 | u | x | u | n | n | n
O=C(N/N=C/c1ccoc1)c1ccc(Cl)cc1 | n | 50µM | n | n | n | n
Cc1cccc(OCC(=O)N/N=C/C=C/c2ccco2)c1 | u | u | u | n | n | u
Cc1ccccc1NC(=O)c1nc(S(=O)(=O)Cc2ccccc2F)ncc1Cl | 3.5µM | x | x | x | n | x
C=CCn1c(N)c(C(=O)NC2CCCCC2)sc1=S | n | 15.8µM | n | n | n | n
O=C(Nc1ccc(C(=O)Nc2ccc(C(=O)Nc3ccc(S(=O)(=O)O)c4cc(S(=O)(=O)O)cc(S(=O)(=O)O)c34)cc2)cc1)Nc1ccc(C(=O)Nc2ccc(C(=O)Nc3ccc(S(=O)(=O)O)c4cc(S(=O)(=O)O)cc(S(=O)(=O)O)c34)cc2)cc1 | x | u | 5.6µM | x | x | 16µM!
CC(NC(=O)CCl)c1ccc(Cl)c(Cl)c1 (stereo not drawn) | 40µM | n | n | n | n | n
Cn1c(N/N=C/c2cc3ccccc3nc2Cl)nc2ccccc21 | n[11.4 µM] | 79µM | n | n | n[11.4 µM] | n
C[C@H](NC[C@H](O)CP(=O)(O)Cc1ccccc1)c1ccc(Cl)c(Cl)c1 | x | 89µM! | n | x | x | n
Cc1cc(C(F)F)nn1CC(=O)NC1C(=O)N2C(C(=O)O)=C(CSc3nnnn3C)CSC12 (stereo not drawn) | n | 56.2µM | n | n | n | n
COc1cccc(C2=NN(C(=O)c3cccs3)C(O)(C(F)(F)F)C2)c1 (stereo not drawn) | n | 44.7µM | n | n | n | n
CC(=O)N1[C@H](Cc2ccccc2)C=C[C@]1(C)C(=O)NCc1ccc(C)o1 | u | 45µM! | n | n | n | n
CC(C)(C)NC(=O)NC(=O)CN1CCN(c2ccc(O)cc2)CC1 | n | n | n | u | n | n
Cc1ccccc1N1CC(=O)N(c2ccccc2C)CC1=O | n | n | n | n | n | n
COc1ccc(C(C)(NC(C)=O)c2nc(-c3cccc(C(F)(F)F)c3)cs2)cc1 (stereo not drawn) | x | x | x | n | x | x
O=C(NC(=S)Nc1cccc2ncccc12)c1cccs1 | u | 45µM | n | n | n | n
COc1ccccc1C1CC(=O)Oc2cc(O)ccc21 (stereo not drawn) | n | n | n | n | n | n
COc1ccc(Cn2c(O)c(C=Nc3ccc(C)cc3)c3ccccc3c2=O)cc1 | n | u | n | n | n | n
O=C1C2CCCN2C(c2ccccc2)N1c1ccc(F)cc1 (stereo not drawn) | n | n | n | n | n | n
CC(C)(C)c1cc(O)c(C(C)(C)C)cc1O | x | n | 28.2µM | x | x | n
SMILES | TrxR1 inh | Sfp inh | VDR inhibitor | GLS inhibitor | TrxR1 substrate | GCN5L2 inh
CCOC(=O)c1ccc(CN2C(=O)c3ccccc3S2(=O)=O)cc1 | n | n | n | n | n | n
CCOc1ccc(C(C)=O)cc1N1C(=O)C2C3C=CC(O3)C2C1=O (stereo not drawn) | 3.2µM | 7.9µM | 22µM | n | n | n
Cc1[nH]ncc1Nc1ccccc1C(C)C | x | x | x | n | x | x
Cc1nn(C)c(C)c1NC(=O)CSc1nc(C2CC2)nc2c1cnn2-c1ccccc1 | n | n | n | n | n | n
CCOC(=O)C1=C(COC(=O)/C=C/c2ccc(C)o2)NC(=O)NC1C (stereo not drawn) | 50.1µM | x | n | n | n | n
COc1ccc(-c2cc(C(=O)Nc3ccccc3O)c3ccccc3n2)cc1OC | n | n | n | n | n | n
Cc1ccc(-c2nnc(NC(=O)CCS(=O)(=O)c3ccccc3)o2)c(C)c1 | n | x | n | n | n | n
COc1ccc(C2CC(=O)Oc3ccc(O)cc32)cc1 (stereo not drawn) | x | u | n | x | x | n
CCN(CC)CCNC(=O)C1c2ccccc2C(=O)N(CCOC)C1c1ccc(F)cc1 (stereo not drawn) | n | n | n | n | n | n
O=C(CNCc1ccncc1)Nc1cc(S(=O)(=O)N2CCCCC2)ccc1Cl | n | 45µM | n | n | n | n
CC(Nc1nc(Nc2ccc(F)cc2)nc(SCC(N)=O)n1)c1ccccc1 (stereo not drawn) | n | n | n | n | n | n
O=C(O)c1cccc(-n2cccc2/C=C2/NC(=O)N(Cc3ccccc3F)C2=O)c1 | n | 50µM | n | n | n | n
COc1ccc(NC(=O)c2sc3nc(N4CCCC4)c4c(c3c2N)CC(C)(C)OC4)cc1 | n | 10µM | n | n | n | n
CCOC(=O)c1cc2c(=O)n3ccccc3nc2n(CC2CCCO2)c1=NC(=O)c1ccc(OC)cc1OC (stereo not drawn) | u | x | n | n | n | n
O=C(c1ccc(F)cc1)C1CCN(C(=O)c2ccc(Cl)cc2)CC1 | n[2.29 µM] | x | n | n | n[2.29 µM] | x
CCN(CC)CCN(Cc1cc2cc(C)ccc2[nH]c1=O)C(=S)NCc1ccco1 | n | 56µM | n | n | n | n
Brc1ccc(C2=CC(c3cccs3)n3ncnc3N2)cc1 (stereo not drawn) | n | 79µM | n | u | n | u
CN(C)CC1CCC/C(=C/c2ccc(Cl)cc2)C1=O (stereo not drawn) | u | x | 79µM | n | n | x
O=C(Nc1nc(=O)c2ccccc2s1)c1ccccc1 | n | 50µM | u | n | n | n
CC1=CCC2C(=O)N(Cc3ccccc3)C(=O)C2C1 (stereo not drawn) | n | n | n | n | n | n
CC(OC(=O)CSc1ccc([N+](=O)[O-])cc1)C(=O)NCc1ccccc1 (stereo not drawn) | n | x | 79µM | n | n | n
CCOC(=O)CSC1=C(C#N)C(c2ccccc2F)C(C(C)=O)=C(C)N1 (stereo not drawn) | u | 63µM | n | n | n | n
COC(=O)C1CN(C(=O)C(C)Oc2cccc(C)c2C)c2ccccc2O1 (stereo not drawn) | n | n | n | n | n | n
O=C(N/N=C/C=C/c1ccco1)c1ccncc1 | 40µM | 56µM | u | n | n | u
Brc1ccccc1-c1ccccc1 | n | x | n | n | n | n
COc1ccc(C)cc1NC(=O)n1ncc2c(C)cccc21 | n | n | n | n | n | n
Cc1ccc2c(CN3CCN(C(=O)c4ccco4)CC3)cc(=O)oc2c1C | n | n | n | n | n | u
O=C(O)CCc1ccc(-c2cccs2)n1NC(=O)c1ccc(Cl)cc1Cl | u | n | n | n | n | n[0.501 µM]
